Measurements from PubChem BioAssay (NCATS).
Results filed as inconclusive are left out. A call without a number means that no potency is given here. Active and inactive are the calls of the source. The call rests on the fitted dose curve; in most records, active means well fitted inhibition curve with a large enough effect; inconclusive means small, poorly fitted or top-dose-only effect; inactive means flat fitted curve, though single readings scatter.

Tests used:
Test in all cases: qHTS profiling for inhibitors of Plasmodium falciparum proliferation (AID 504749); further: nearly all actives have a fitted effect of over 60% in size
Settings in all cases: P. falciparum in erythrocytes, SYBR Green DNA, 72 h; series mostly up to 28.7 µM
[1] = tested on: AS120
In short: (§1)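 P. falciparum-infected erythrocytes (0.3% parasitemia, 2.5% hematocrit final) were exposed to compounds for 72 h at 37 C in 5% CO2, then lysed with SYBR Green buffer overnight at room temperature; parasite DNA fluorescence was normalized to artemisinin and DMSO controls.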

[2] = tested on: ATS189
In short: as §1

[3] = tested on: ATS95
In short: as §1

[4] = tested on: C2A
In short: as §1

[5] = tested on: CP185
In short: as §1

[6] = tested on: CP191
In short: as §1

[7] = tested on: CP192
In short: as §1

[8] = tested on: CP194
In short: as §1

[9] = tested on: CP201
In short: as §1

[10] = tested on: CP211
In short: as §1

[11] = tested on: CP215
In short: as §1

[12] = tested on: CP217
In short: as §1

[13] = tested on: CP237
In short: as §1

[14] = tested on: CP238
In short: as §1

[15] = tested on: CP247
In short: as §1

[16] = tested on: CP250
In short: as §1

[17] = tested on: CP252
In short: as §1

[18] = tested on: CP256
In short: as §1

[19] = tested on: CP260
In short: as §1

[20] = tested on: CP203
In short: as §1
Potency means the concentration at half of the fitted maximal effect.

SMILES | Potency [1] | Potency [2] | Potency [3] | Potency [4] | Potency [5] | Potency [6] | Potency [7] | Potency [8] | Potency [9] | Potency [10] | Potency [11] | Potency [12] | Potency [13] | Potency [14] | Potency [15] | Potency [16] | Potency [17] | Potency [18] | Potency [19] | Potency [20]
C[C@H](O)C(=O)Nc1c(I)c(C(=O)NC(CO)CO)c(I)c(C(=O)NC(CO)CO)c1I | inactive | inactive | inactive | inactive | inactive | inactive | inactive | inactive | inactive | inactive | inactive | inactive | inactive | inactive | inactive | inactive | inactive | inactive | inactive | –
CC(C)(C)CC(C)(C)c1ccc(O)c(Cc2ccc(Cl)cc2Cl)c1 | 0.501 µM (active) | 0.794 µM (active) | 2 µM (active) | 2.82 µM (active) | 3.16 µM (active) | 1 µM (active) | 3.79 µM (active) | – | – | 1.51 µM (active) | 1.69 µM (active) | 2.82 µM (active) | 2.51 µM (active) | 1.41 µM (active) | 3.16 µM (active) | 3.16 µM (active) | 1 µM (active) | 3.55 µM (active) | 2 µM (active) | –
Nc1ccc(C(=O)O)cc1 | inactive | inactive | inactive | inactive | inactive | inactive | inactive | inactive | inactive | inactive | inactive | inactive | inactive | inactive | inactive | inactive | inactive | inactive | inactive | –
O=C(CCN1CCC(c2ccccc2)C1)c1ccc2c(c1)OCCO2 (stereo unspecified) | inactive | inactive | inactive | inactive | inactive | inactive | inactive | inactive | inactive | inactive | inactive | inactive | inactive | inactive | inactive | inactive | inactive | inactive | inactive | –
CCCCCCC[N+](CC)(CC)CCCCc1ccc(Cl)cc1 | 2.51 µM (active) | 2.82 µM (active) | 2.24 µM (active) | 1.58 µM (active) | 2 µM (active) | 2 µM (active) | 2.03 µM (active) | 2.28 µM (active) | 2.56 µM (active) | 1.44 µM (active) | 2.03 µM (active) | 2.82 µM (active) | 2.82 µM (active) | 2.51 µM (active) | 2.51 µM (active) | 3.16 µM (active) | 2.51 µM (active) | 2.24 µM (active) | 2.24 µM (active) | –
CCCCC(CC)CN=C(N)NC(N)=NCCCCCCN=C(N)NC(N)=NCC(CC)CCCC (stereo unspecified) | 0.891 µM (active) | 3.16 µM (active) | 1.41 µM (active) | 2.24 µM (active) | 1.41 µM (active) | 1 µM (active) | 3.79 µM (active) | 1.51 µM (active) | 1.69 µM (active) | 1.51 µM (active) | 1.69 µM (active) | 3.16 µM (active) | 1.26 µM (active) | 1 µM (active) | 1.12 µM (active) | 0.891 µM (active) | 1.26 µM (active) | 3.55 µM (active) | 1.12 µM (active) | –
CCN(CC)C(=O)/C(C#N)=C/c1cc(O)c(O)c([N+](=O)[O-])c1 | inactive | inactive | inactive | inactive | inactive | inactive | inactive | inactive | inactive | inactive | inactive | – | – | inactive | – | inactive | inactive | inactive | inactive | –
O=C(O)c1cc2cc(Cc3cccnc3)ccc2o1 | inactive | inactive | inactive | inactive | inactive | inactive | inactive | inactive | inactive | inactive | inactive | inactive | inactive | inactive | inactive | inactive | inactive | inactive | inactive | –
CCOc1ccc(Cc2nccc3cc(OCC)c(OCC)cc23)cc1OCC | inactive | inactive | inactive | inactive | inactive | – | inactive | – | – | – | – | – | – | inactive | inactive | inactive | inactive | – | inactive | inactive
COc1cccc(CCc2ccccc2OCC(CN(C)C)OC(=O)CCC(=O)O)c1 (stereo unspecified) | 4.47 µM (active) | 5.62 µM (active) | 5.62 µM (active) | 10 µM (active) | 8.91 µM (active) | – | 16.9 µM (active) | 4.78 µM (active) | – | 7.57 µM (active) | 8.49 µM (active) | 7.94 µM (active) | 1.12 µM (active) | 7.08 µM (active) | 5.62 µM (active) | 11.2 µM (active) | 8.91 µM (active) | 11.2 µM (active) | 3.55 µM (active) | 3.38 µM (active)
Oc1ccc(Cl)c2cccnc12 | inactive | inactive | inactive | inactive | inactive | – | inactive | inactive | inactive | inactive | inactive | inactive | – | inactive | inactive | inactive | inactive | inactive | – | inactive
COc1cc2c(cc1OC)C(=O)C(CC1CCN(Cc3ccccc3)CC1)C2 (stereo unspecified) | inactive | – | inactive | – | – | 8.91 µM (active) | inactive | inactive | inactive | inactive | inactive | – | inactive | – | inactive | – | inactive | inactive | inactive | inactive
CN(C)CCCOc1nn(Cc2ccccc2)c2ccccc12 | inactive | – | – | inactive | inactive | inactive | inactive | inactive | inactive | inactive | inactive | inactive | 3.16 µM (active) | inactive | – | inactive | inactive | inactive | inactive | –
CN1CCN(C(c2ccccc2)c2ccccc2)CC1 | inactive | inactive | – | inactive | inactive | inactive | inactive | – | inactive | inactive | – | inactive | – | inactive | inactive | inactive | inactive | inactive | inactive | –
CCOC(=O)c1cccc(N)c1 | inactive | inactive | inactive | inactive | inactive | inactive | – | – | – | – | – | inactive | inactive | inactive | inactive | inactive | inactive | inactive | inactive | –
COc1c(C)c2c(c(O)c1C/C=C(\C)CCC(=O)O)C(=O)OC2 | 3.16 µM (active) | 2.51 µM (active) | 3.16 µM (active) | 2.82 µM (active) | 3.16 µM (active) | 2.82 µM (active) | – | 4.55 µM (active) | 5.73 µM (active) | 4.55 µM (active) | 3.22 µM (active) | 2.51 µM (active) | 3.55 µM (active) | 3.16 µM (active) | – | 3.16 µM (active) | 2.51 µM (active) | 3.16 µM (active) | 3.16 µM (active) | –
CC(=O)OCC(=O)[C@@]1(OC(C)=O)[C@@H](C)C[C@H]2[C@@H]3C[C@H](F)C4=CC(=O)C=C[C@]4(C)[C@@]3(F)[C@@H](O)C[C@@]21C | inactive | inactive | – | inactive | inactive | inactive | inactive | inactive | inactive | inactive | – | inactive | – | inactive | inactive | inactive | inactive | inactive | inactive | –
O=C1OC(c2ccc(O)cc2)(c2ccc(O)cc2)c2ccccc21 | inactive | – | inactive | inactive | inactive | inactive | – | inactive | inactive | inactive | inactive | inactive | inactive | inactive | inactive | inactive | inactive | inactive | inactive | inactive
c1ccc(-c2ccc(C(c3ccccc3)n3ccnc3)cc2)cc1 (stereo unspecified) | 3.98 µM (active) | 8.91 µM (active) | – | – | 10 µM (active) | 11.2 µM (active) | 10.7 µM (active) | – | – | 19 µM (active) | 15.1 µM (active) | 8.91 µM (active) | 8.91 µM (active) | – | 7.94 µM (active) | – | 10 µM (active) | – | – | 15.1 µM (active)
CC(C)NC[C@@H](O)COc1cccc2ccccc12 | 8.91 µM (active) | 10 µM (active) | – | inactive | – | – | inactive | – | inactive | inactive | – | – | 5.01 µM (active) | – | – | inactive | – | – | 12.6 µM (active) | 10.7 µM (active)
COc1cc(-c2ccc(=O)[nH]n2)ccc1OC(F)F | 0.891 µM (active) | inactive | 0.251 µM (active) | inactive | – | – | – | – | inactive | – | – | inactive | 0.112 µM (active) | – | – | inactive | inactive | 3.16 µM (active) | – | –
C[C@@H]1C[C@H]2[C@@H]3CCC4=CC(=O)C=C[C@]4(C)[C@@]3(F)[C@@H](O)C[C@]2(C)[C@H]1C(=O)CO | inactive | 0.316 µM (active) | inactive | inactive | inactive | inactive | – | inactive | inactive | inactive | inactive | inactive | – | inactive | inactive | inactive | inactive | inactive | inactive | –
Cc1ccc(C(=O)C(C)CN2CCCCC2)cc1 (stereo unspecified) | inactive | – | inactive | inactive | inactive | – | inactive | inactive | inactive | inactive | inactive | inactive | inactive | inactive | inactive | inactive | inactive | inactive | – | –
Oc1c(I)cc(Cl)c2cccnc12 | 10 µM (active) | 12.6 µM (active) | inactive | 11.2 µM (active) | 11.2 µM (active) | 11.2 µM (active) | – | inactive | inactive | inactive | – | 8.91 µM (active) | inactive | 11.2 µM (active) | 12.6 µM (active) | 5.01 µM (active) | 11.2 µM (active) | 2.51 µM (active) | – | inactive
